Bioassay records: PubChem, National Center for Advancing Translational Sciences (NCATS)
EPAC2 ant val – Validation qHTS for antagonist of cAMP-regulated guanine nucleotide exchange factor 4 (EPAC2) | Rap guanine nucleotide exchange factor 4 (Homo sapiens), Q8WZA2 | EPAC2 Rap1B BODIPY-GDP exchange, fluorescence | Potency, µM (doses to about 112 µM), usual class: inhibitors | hit rate 1.7% among 16,000; also: nearly all actives have a fitted effect of over 40% in size
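Fluorescent exchange read-out: 100 nM EPAC2 with 250 nM RAP1B–BODIPY-GDP and 50 uM GDP; BODIPY-GDP release lowers fluorescence. Read at 480/540 nm every 5 min for 30 min at room temperature; normalized to 6.5 mM cAMP.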
EPAC1 agonist – Validation qHTS for agonist of cAMP-regulated guanine nucleotide exchange factor 3 (EPAC1) | Rap guanine nucleotide exchange factor 3 (Homo sapiens), O95398 | EPAC1 Rap1b BODIPY-GDP exchange, fluorescence | Potency, µM, actives largely listed as activators | hit rate 1% among 16,000; also: nearly all actives have a fitted effect of over 70% in size
Target sequence (O95398 whole entry, looked up): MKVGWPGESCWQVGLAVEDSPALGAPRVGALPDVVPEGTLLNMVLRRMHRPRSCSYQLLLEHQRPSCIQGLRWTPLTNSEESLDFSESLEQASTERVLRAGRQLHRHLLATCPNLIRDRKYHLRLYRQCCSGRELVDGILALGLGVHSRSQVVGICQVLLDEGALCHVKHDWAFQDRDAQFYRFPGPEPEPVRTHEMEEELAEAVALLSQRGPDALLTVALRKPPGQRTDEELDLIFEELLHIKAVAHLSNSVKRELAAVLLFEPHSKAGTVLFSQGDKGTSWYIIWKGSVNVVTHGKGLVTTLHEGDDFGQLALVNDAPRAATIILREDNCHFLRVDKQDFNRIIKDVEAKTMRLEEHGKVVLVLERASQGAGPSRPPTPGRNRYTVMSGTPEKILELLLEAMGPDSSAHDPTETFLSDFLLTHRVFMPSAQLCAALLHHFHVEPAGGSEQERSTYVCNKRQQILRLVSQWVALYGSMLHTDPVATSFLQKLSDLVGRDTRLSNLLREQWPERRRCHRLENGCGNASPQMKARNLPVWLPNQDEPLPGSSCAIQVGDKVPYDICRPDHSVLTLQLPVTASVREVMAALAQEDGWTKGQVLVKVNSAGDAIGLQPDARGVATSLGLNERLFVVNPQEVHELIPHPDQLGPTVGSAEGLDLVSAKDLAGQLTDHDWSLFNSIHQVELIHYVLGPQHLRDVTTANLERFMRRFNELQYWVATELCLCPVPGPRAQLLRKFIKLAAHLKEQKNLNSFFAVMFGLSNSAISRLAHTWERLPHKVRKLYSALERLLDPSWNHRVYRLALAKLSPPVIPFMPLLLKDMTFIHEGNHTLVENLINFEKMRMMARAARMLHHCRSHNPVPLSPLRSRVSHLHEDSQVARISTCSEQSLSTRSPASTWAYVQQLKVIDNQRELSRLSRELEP
Numbers stand for hits; i = inactive; ? = inconclusive; ! = repeats disagree. Only some compounds are listed: those with a hit (about 3.1% of all), similar ones and a draw of the others. Calls follow the shape of the dose curve; as a rule, active = well fitted curve in the direction sought with a large enough effect; inconclusive = small, poorly fitted or top-dose-only effect, or another doubt; inactive = no such curve, though single readings can be large; an effect the other way counts as inactive or inconclusive.

SMILES	EPAC2 ant val	EPAC1 agonist
CCC(OC(C)=O)C(CC(C)NC)(c1ccccc1)c1ccccc1 (stereo not given)	i	i
CC(C)(C)CC(C)(C)c1ccc(O)cc1	56µM	i
C[C@@]1(CO)[C@H](O)CC[C@@]2(C)[C@H]1CC[C@H]1C[C@@H]3C[C@@]12CC[C@]3(O)CO	63µM	i
CCC(C)(C)c1ccc(O)cc1	i	i
ClC1=C(Cl)[C@]2(Cl)[C@@H]3[C@H]4C[C@H]([C@@H]5O[C@H]45)[C@@H]3[C@@]1(Cl)C2(Cl)Cl	i	i
CCNC1(c2cccs2)CCCCC1=O (stereo not given)	i	i
CCCCCCCCCCCCCCCC[N+](C)(C)C	40µM!	i
O=C1CS[C@@H](c2ccccc2Cl)c2cc(Cl)ccc2N1	32µM	i
OC[C@@H](O)[C@H]1O[C@@H]2O[C@@H](C(Cl)(Cl)Cl)O[C@@H]2[C@H]1O	i	i
N#CC(C#N)=NNc1ccc(OC(F)(F)F)cc1	40µM	i
Cc1ccccc1-n1c(CF)nc2ccc(N)cc2c1=O	i	i
CCCCCC[C@H]1C(=O)O[C@H](C)[C@H](NC(=O)c2cccc(NC=O)c2O)C(=O)O[C@@H](C)[C@@H]1OC(=O)CC(C)C	45µM	i
NC[C@H](CS(=O)(=O)O)c1ccc(Cl)cc1	i	i
CCOC(=O)[C@]12Cc3cc(OC)c(OC)cc3[C@H]1N(Cc1ccccc1)C(=O)c1ccccc12	i	i
COc1ccc2c3c1O[C@H]1[C@@H](O)C=C[C@H]4[C@@H](C2)N(C)CC[C@@]341	i	i
CCCCCCCCCC(CC)c1ccc(S(=O)(=O)O)cc1 (stereo not given)	56µM!	i
CC[C@H](C)[C@H]1O[C@]2(C=C[C@@H]1C)C[C@@H]1C[C@@H](C/C=C(\C)[C@@H](O[C@H]3C[C@H](OC)[C@@H](O[C@H]4C[C@H](OC)[C@@H](O)[C@H](C)O4)[C@H](C)O3)[C@@H](C)/C=C/C=C3\CO[C@@H]4[C@H](O)C(C)=C[C@@H](C(=O)O1)[C@]34O)O2	?	i
C[C@]12CC[C@H]3[C@@H](CCC4=CC(=O)CC[C@@]43C)[C@@H]1CC[C@H]2O	i	i
C#CCN1C(C)=C(C(=O)CCO)[C@@H](c2cccc(-n3oo3)c2)C(C(=O)OC)=C1C	20µM	?
CC(=O)O[C@H]1C[C@H](O[C@H]2[C@@H](O)C[C@H](O[C@H]3[C@@H](O)C[C@H](OC4CC[C@@]5(C)C(CC[C@@H]6[C@@H]5CC[C@]5(C)[C@@H](C7=CC(=O)OC7)[C@@H](O)C[C@]65O)C4)O[C@@H]3C)O[C@@H]2C)O[C@H](C)[C@H]1O[C@@H]1O[C@H](CO)[C@@H](O)[C@H](O)[C@H]1O (stereo not given in full)	i	i
CCOP(=S)(OCC)SCn1c(=O)oc2cc(Cl)ccc21	32µM	i
CCCCCCC(=O)O[C@H]1CC[C@H]2[C@@H]3CC[C@H]4CC(=O)C=C(C)[C@]4(C)[C@H]3CC[C@]12C	i	i
CC[C@@]1(O)CC(O)c2c(cc3c(c2O)C(=O)c2c(O)ccc(O)c2C3=O)C1C(=O)OC (stereo not given in full)	i	112µM
CCOC(=O)[C@]12Cc3ccsc3[C@H]1N(Cc1ccccc1)C(=O)c1ccccc12	56µM	?
COc1cc2occc2c2oc(=O)ccc12	i	?
SMILES	EPAC2 ant val	EPAC1 agonist
C[C@]12C=CC(=O)C=C1CC[C@@H]1[C@@H]2CC[C@]2(C)OC(=O)CC[C@@H]12	i	i
CCCCCCCCCC[N+](C)(C)CCCCCCCCCC	i	i
CCN1C[C@]2(COC)[C@H](O)C[C@H](OC)[C@@]34[C@@H]5C[C@@]6(O)[C@H](OC(=O)c7ccccc7)[C@@H]5[C@@](OC(C)=O)([C@@H]([C@H](OC)[C@H]23)[C@@H]14)[C@@H](O)[C@@H]6OC	i	i
CC1(C)[C@H](C=C(Cl)Cl)[C@H]1C(=O)OCc1c(F)c(F)cc(F)c1F	i	i
C[C@H]1[C@H]2Cc3ccc(O)cc3[C@]1(C)CCN2CCc1ccccc1	i	i
CCCCN(CC)c1c([N+](=O)[O-])cc(C(F)(F)F)cc1[N+](=O)[O-]	i	?
CN1CC[C@]23c4c5ccc(O)c4O[C@H]2[C@@H](O)CC[C@H]3[C@H]1C5	i	i
CCCN(CCC)c1c([N+](=O)[O-])cc(S(N)(=O)=O)cc1[N+](=O)[O-]	40µM	i
CN[C@@]1(c2ccccc2Cl)CCCCC1=O	i	i
OC[C@@H](O)[C@H]1O[C@@H]2O[C@H](C(Cl)(Cl)Cl)O[C@@H]2[C@H]1O	i	i
COc1cc2c(cc1-c1cc3cc4ccoc4cc3oc1=O)OCO2	1.3µM	i
